From PMC5540273 (PLoS ONE, 2017)

Key:
Conditions in all cases: concentration: 1 μM,replicates: in singlicate; n = 1
NEK11 = test system: NEK11
NEK1 = test system: NEK1
NEK2 = test system: NEK2
NEK3 = test system: NEK3
NEK4 = test system: NEK4
NEK5 = test system: NEK5
NEK6 = test system: NEK6
NEK7 = test system: NEK7
NEK9 = test system: NEK9
NIK = test system: T1, NIK
T1 construct: gene MAP3K14
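Further: KINOMEscan kinase panel screen.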

Row | Compound | %Inh (NEK11) [%] | %Inh (NEK1) [%] | %Inh (NEK2) [%] | %Inh (NEK3) [%] | %Inh (NEK4) [%] | %Inh (NEK5) [%] | %Inh (NEK6) [%] | %Inh (NEK7) [%] | %Inh (NEK9) [%] | %Inh (NIK) [%]
1 | COC(=O)c1cccc(NC(=O)NC2CCN(c3ccnc(Nc4cc(OC)c(OC)c(OC)c4)n3)C2)c1 (stereo not drawn) [GSK1379767] | 0 | 52 | 22 | 17 | 0 | 100 | 0 | 37 | 26 | 32
2 | CCOC(=O)N1CCC(n2cnc(-c3ccc(F)cc3)c2-c2ccnc(N)n2)CC1 [SB-219952] | 20 | 0 | 0 | 21 | 15 | 26 | 0 | 31 | 23 | 0
3 | CC(C(=O)NC1CCN(c2ccnc(Nc3ccc(F)cc3)n2)C1)c1ccc(Cl)cc1 (stereo not drawn) [GSK1379713] | 25 | 0 | 0 | 0 | 0 | 15 | 0 | 28 | 34 | 11
4 | CCn1c(-c2nonc2N)nc2cncc(Br)c21 [SB-738004] | 40 | 0 | 0 | 19 | 0 | 10 | 19 | 0 | 11 | 79
5 | CC(=O)c1c(-c2ccncc2)[nH]c(-c2ccncc2)c1C [GW493036] | 0 | 0 | 0 | 47 | 4 | 19 | 0 | 0 | 27 | 28
6 | COc1cc2c(Nc3ccc(NC(=O)c4ccccc4)cc3)ncnc2cc1OCCCN1CCOCC1 [GSK301329] | 0 | 0 | 0 | 0 | 22 | 0 | 0 | 0 | 13 | 9
7 | Cc1cccc2c(-c3ccncc3)c(-c3ccc(F)cc3)nn12.Cl [GW461487] | 4 | 0 | 0 | 0 | 0 | 16 | 0 | 0 | 15 | 10
8 | Cl.Cl.NC[C@H](CC1CCCCC1)NC(=O)c1ccc(-c2ccnc3[nH]ccc23)s1 [GSK1581428] | 0 | – | 0 | 0 | 14 | 15 | 0 | 1 | 17 | 0
9 | COc1cccc(CNC(=O)NC2CCN(c3ccnc(Nc4cc(OC)c(OC)c(OC)c4)n3)C2)c1 (stereo not drawn) [GSK1379765] | 15 | 0 | 0 | 45 | 31 | 95.9 | 0 | 15 | 31 | 30
10 | O=C(Nc1cccc(C(F)(F)F)c1)c1cccc(Oc2ccc3nccn3n2)c1 | 52 | 0 | 0 | 17 | 0 | 12 | 2 | 0 | 0 | 36
11 | Cc1n[nH]c2cc(Nc3ccnc(Nc4cccc(CN5CCOCC5)c4)n3)ccc12 [GW682569] | 17 | 2 | 0 | 20 | 0 | 29 | 0 | 0 | 15 | 0
12 | C[C@@H]1CNc2c(sc3ccc4nc(-c5ccncc5)ccc4c23)C(=O)N1 | 0 | 0 | 0 | 30 | 0 | 0 | 3 | 5 | 0 | 90.3
13 | COc1cc2ncn(-c3cc(OCC4CCCCC4)c(C(N)=O)s3)c2cc1OC [GSK204559] | 0 | 12 | 40 | 0 | 10 | 9 | 0 | 21 | 33 | 16
14 | FC(F)(F)c1cc(Br)cc(Nc2nccc(-c3cnn4ncccc34)n2)c1 [GW810578] | 0 | 0 | 1 | 15 | 2 | 30 | 51 | 60 | 15 | 21
15 | C[C@@H](Oc1cc(-n2cnc3cc(-c4ccncc4)ccc32)sc1C(N)=O)c1ccccc1Cl [GSK479719] | 0 | 66 | 96.5 | 5 | 21 | 82 | 0 | 12 | 62 | 0
16 | CN1CCN(CCCNc2nccc(-c3c(-c4ccc(F)cc4)nn4cc(C(N)=O)ccc34)n2)CC1 [GW622475] | 0 | 0 | 8 | 6 | 10 | 15 | 0 | 25 | 41 | 5
17 | O=C(Nc1ccccc1)c1cccc(Oc2ccc3nccn3n2)c1 | 20 | 0 | 2 | 17 | 0 | 12 | 0 | 0 | 0 | 34

Row | Compound | %Inh (NEK11) [%] | %Inh (NEK1) [%] | %Inh (NEK2) [%] | %Inh (NEK3) [%] | %Inh (NEK4) [%] | %Inh (NEK5) [%] | %Inh (NEK6) [%] | %Inh (NEK7) [%] | %Inh (NEK9) [%] | %Inh (NIK) [%]
18 | CCn1c(-c2nonc2N)nc2cncc(CNC3CCNCC3)c21.Cl [SB-747651] | 11 | 0 | 0 | 15 | 28 | 2 | 0 | 6 | 38 | 13
19 | COC(=O)c1cccc(NC(=O)NC2CCN(c3ccnc(NCc4ccc(F)cc4)n3)CC2)c1 [GSK1379860] | 7 | 0 | 0 | 0 | 6 | 0 | 0 | 4 | 0 | 8
20 | C[C@@H](Oc1cc(-n2cnc3ccc(-c4ccncc4)cc32)sc1C(N)=O)c1ccccc1Cl [GSK483724] | 0 | 51 | 86 | 0 | 4 | 72 | 14 | 17 | 76 | 1
21 | COc1cc(Nc2nccc(N3CCC(NC(=O)c4cccc(C#N)c4)C3)n2)cc(OC)c1OC (stereo not drawn) [GSK1379751] | 0 | 33 | 13 | 34 | 2 | 97.1 | 33 | 11 | 0 | 27
22 | CN(c1ccccc1CNc1nc(Nc2ccc3c(c2)CC(=O)N3)ncc1C(F)(F)F)S(C)(=O)=O | 0 | 0 | 0 | 32 | 0 | 0 | 26 | 64 | 53 | 0
23 | Cc1ccc(CC(=O)N2CCc3cc(-c4cn(C)c5ncnc(N)c45)ccc32)cc1 [GSK2634758] | 59 | 31 | 96.9 | 7 | 11 | 45 | 19 | 0 | 20 | 16
24 | CN1CCN(CCNc2nc3cc(Oc4ccc(NC(=O)Nc5cc(C(F)(F)F)ccc5F)cc4)ccc3[nH]2)CC1.Cl.Cl [GW768504] | 0 | 0 | 0 | 20 | 0 | 1 | 0 | 0 | 0 | 0
25 | NC(=O)c1ccc(-c2cc3ncnc(SCC(=O)O)c3s2)cc1 | 0 | 0 | 0 | 35 | 0 | 0 | 7 | 0 | 0 | 0
26 | C[C@@H]1CCN(C(=O)N2CCCC2)C[C@@H]1N(C)c1ncnc2[nH]ccc12 | 0 | 4 | 0 | 39 | 5 | 0 | 8 | 0 | 0 | 0
27 | Cn1cc(-c2cccc3c(N)c(C(N)=O)nnc23)cn1 | 0 | 0 | 15 | 22 | 16 | 6 | 5 | 0 | 0 | 21
28 | CC(C)S(=O)(=O)N1CCN(Cc2ccc3c(c2)nc(NC(=O)c2ccsc2)n3C[C@H](O)c2ccccc2)CC1 [GW635815] | 1 | 0 | 0 | 0 | 9 | 8 | 0 | 0 | 1 | 9
29 | CC(C)c1nc(-c2cccc(NS(=O)(=O)c3ccccc3)c2)c(-c2ccnc(Nc3ccc4c(c3)CN(C)CC4)n2)s1 [GSK1649598] | 97.7 | 14 | 34 | 27 | 18 | 0 | 0 | 0 | 51 | 3
30 | Cc1ccn2nc(-c3ccc(F)cc3)c(-c3ccncc3)c2c1.Cl [GW457859] | 43 | 12 | 0 | 3 | 0 | 0 | 0 | 0 | 4 | 38
31 | Cn1ccc2ncnc(Oc3ccc(NC(=O)Nc4cncc(C(F)(F)F)c4)c(Cl)c3)c21 | 0 | 0 | 0 | 13 | 0 | 0 | 0 | 0 | 0 | 0
32 | C[C@@H](Oc1cc(-n2cnc3cc(-c4cnn(C)c4)ccc32)sc1C(N)=O)c1ccccc1Cl [GSK580432] | 0 | 88 | 99.2 | 0 | 0 | 99.7 | 41 | 71 | 81 | 7
33 | CN(c1ccc2c(c1)nc(NCc1ccc(F)cc1)n2C)c1ccnc(Nc2ccc(CS(C)(=O)=O)cc2)n1.Cl [GW813244] | 0 | 0 | 0 | 36 | 0 | 0 | 0 | 0 | 21 | 0
34 | Cn1ccc2ncnc(Oc3ccc(NC(=O)Nc4cnn(C(C)(C)C)c4)c(Cl)c3)c21 | 0 | 0 | 0 | 12 | 0 | 6 | 2 | 0 | 0 | 0
